Experimental data taken from the supplement of paper PMC8975748.
Structures can show the parent of a compound that is named as a salt.

The compounds below were run on Saccharomyces cerevisiae BY4741 SeMeCo community (assay: z-score of subpopulation abundance vs DMSO median, subpopulation auxotrophic for HLUM; higher = larger share of this subpopulation than in DMSO controls). Details: 10 µM; 24 h; SM minimal medium; subpopulation (auxotrophy): HLUM.
Experimental: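 Fluorescent four-plasmid SeMeCo (self-establishing metabolically cooperating S. cerevisiae BY4741 community; plasmids pH-mRuby2, pL-mWasabi, pU-eCFP, pM-TagRFP657) was grown 24 h in minimal SM medium with each Selleck FDA-approved drug at 10 µM in 384-well plates. Cells were fixed and imaged by high-content confocal microscopy. For each auxotrophic subpopulation (and the prototroph), a z-score gives the deviation from the DMSO vehicle-control population median.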
`O=C(O[C@H]1C[N+]2(CCCOc3ccccc3)CCC1CC2)C(O)(c1cccs1)c1cccs1` [Aclidinium Bromide] was tested, and the “z-score of subpopulation abundance” value was -0.18.
With `O=[N+]([O-])C(Br)(CO)CO` [Bronopol] the “z-score of subpopulation abundance” value was 0.53.
In the case of `CC[C@H]1CN2CC[C@]3(C(=O)Nc4ccccc43)[C@@H]2C[C@@H]1/C(=C\OC)C(=O)OC` [Rhynchophylline], the “z-score of subpopulation abundance” value is reported as 0.
`CC[C@H]1[C@@H]2C[C@H]3[C@@H]4N(C)c5ccccc5[C@]45C[C@@H]([C@@H]2[C@H]5O)N3[C@@H]1O` [Ajmaline] was tested, and the “z-score of subpopulation abundance” value was -0.76.
`Cc1cc(C(C#N)c2ccc(Cl)cc2)c(Cl)cc1NC(=O)c1cc(I)cc(I)c1O` (stereo not given) [Closantel] was tested, and the “z-score of subpopulation abundance” value was 0.27.
For `COc1ccc(C=O)cc1` [p-Anisaldehyde], the “z-score of subpopulation abundance” value was -0.16.
In the case of `CCC1=C[C@H]2CN3CCc4c([nH]c5ccccc45)[C@](C(=O)OC)(C2)[C@H]13` [Catharanthine], the “z-score of subpopulation abundance” value is reported as -0.22.
In the case of `C=C(C)[C@H]1Cc2c(ccc3c2O[C@@H]2COc4cc(OC)c(OC)cc4[C@@H]2C3=O)O1` [Rotenone (Barbasco)], the “z-score of subpopulation abundance” value is reported as 0.56.
`CN(C)[C@@H]1C(=O)C(C(N)=O)=C(O)[C@@]2(O)C(=O)C3=C(O)c4c(O)cccc4[C@@](C)(O)[C@H]3[C@H](O)[C@@H]12` [Oxytetracycline (Terramycin)] was tested, and the “z-score of subpopulation abundance” value was 0.26.
With `NCC(O)c1ccc(O)cc1` (racemic) [(+,-)-Octopamine HCl] the “z-score of subpopulation abundance” value was -0.38.
With `CN(C)[C@@H]1C(=O)C(C(N)=O)=C(O)[C@@]2(O)C(=O)C3=C(O)c4c(O)cccc4[C@@](C)(O)[C@H]3[C@H](O)[C@@H]12` [Oxytetracycline Dihydrate] the “z-score of subpopulation abundance” value was -0.3.
`COc1ccc2c3c([nH]c2c1)C(C)=NCC3` [Harmaline] was tested, and the “z-score of subpopulation abundance” value was -1.92.
For `CN(C)C(=O)Oc1cccc([N+](C)(C)C)c1` [Neostigmine Bromide], the “z-score of subpopulation abundance” value was -0.18.
`N#Cc1nn(-c2c(Cl)cc(C(F)(F)F)cc2Cl)c(N)c1[S+]([O-])C(F)(F)F` (stereo not given) [Fipronil] was tested, and the “z-score of subpopulation abundance” value was -0.22.
`CN1[C@@H]2CC[C@H]1C[C@@H](OC(=O)[C@H](CO)c1ccccc1)C2` [Hyoscyamine] was tested, and the “z-score of subpopulation abundance” value was 0.62.
For `CC(NC(C)(C)C)C(=O)c1cccc(Cl)c1` (stereo not given) [Amfebutamone (Bupropion) HCl], the “z-score of subpopulation abundance” value was 0.09.
`Oc1cc(Cl)ccc1Oc1ccc(Cl)cc1Cl` [Triclosan] was tested, and the “z-score of subpopulation abundance” value was 2.06.
For `CN(C)[C@@H]1C(=O)C(C(N)=O)=C(O)[C@@]2(O)C(=O)C3=C(O)c4c(O)cccc4[C@@](C)(O)[C@H]3C[C@@H]12` [Tetracycline HCl], the “z-score of subpopulation abundance” value was -0.58.
For `C[C@H]1O[C@H](O[C@H]2[C@H](O)[C@@H](O)[C@@H](O)[C@H](O)[C@@H]2O)[C@@H](N)C[C@@H]1NC(=N)C(=O)O` [Kasugamycin hydrochloride], the “z-score of subpopulation abundance” value was -0.04.
In the case of `CC(=O)O[C@H]1C[C@@H]2CC[C@@H]3[C@H](CC[C@@]4(C)[C@H]3C[C@H]([N+]3(C)CCCCC3)[C@@H]4OC(C)=O)[C@@]2(C)C[C@@H]1[N+]1(C)CCCCC1` [Pancuronium dibromide], the “z-score of subpopulation abundance” value is reported as -0.93.
With `CC1(C)SC2C(N)C(=O)N2C1C(=O)O` (stereo not given) [6-Aminopenicillanic acid] the “z-score of subpopulation abundance” value was -0.72.
`CNC1CC(N)C(O)C(OC2OC(CO)C(O)C3OC4(OC(C(N)CO)C(O)C(O)C4O)OC23)C1O` (stereo not given) [Hygromycin B] was tested, and the “z-score of subpopulation abundance” value was -0.53.
In the case of `CCN(C)C(=O)Oc1cccc([C@H](C)N(C)C)c1` [Rivastigmine Tartrate], the “z-score of subpopulation abundance” value is reported as -0.16.
`CN1[C@@H]2CC[C@H]1C[C@@H](OC(=O)C(CO)c1ccccc1)C2` (stereo not given in full) [Atropine sulfate monohydrate] was tested, and the “z-score of subpopulation abundance” value was -0.85.
`COc1ccc2[nH]cc(CCN)c2c1` [5-Methoxytryptamine] was tested, and the “z-score of subpopulation abundance” value was 0.69.
`C[CH2][Hg][S]c1ccccc1C(=O)[O-].[Na+]` [Thimerosal] was tested, and the “z-score of subpopulation abundance” value was 63.5.
For `CC[N+](C)(CC)CCOC(=O)C(O)(c1ccccc1)c1ccccc1` [Methylbenactyzine Bromide], the “z-score of subpopulation abundance” value was -1.18.
For `Oc1cccc2cccnc12` [8-Hydroxyquinoline], the “z-score of subpopulation abundance” value was 0.11.
In the case of `CN[C@@H]1[C@@H](O)[C@@H](O[C@@H]2[C@@H](O)[C@H](O[C@H]3O[C@H](CN)CC[C@H]3N)[C@@H](N)C[C@H]2N)OC[C@]1(C)O.CN[C@@H]1[C@@H](O)[C@@H](O[C@@H]2[C@@H](O)[C@H](O[C@H]3O[C@H]([C@@H](C)N)CC[C@H]3N)[C@@H](N)C[C@H]2N)OC[C@]1(C)O.CN[C@@H]1[C@@H](O)[C@@H](O[C@@H]2[C@@H](O)[C@H](O[C@H]3O[C@H]([C@@H](C)NC)CC[C@H]3N)[C@@H](N)C[C@H]2N)OC[C@]1(C)O` [Gentamicin Sulfate], the “z-score of subpopulation abundance” value is reported as 0.46.
With `C=CC[C@]1(O)CC[C@H]2[C@@H]3CCC4=CC(=O)CCC4=C3C=C[C@@]21C` [Altrenogest] the “z-score of subpopulation abundance” value was -0.9.
In the case of `Cn1cc(C2=C(c3cn(C4CCN(Cc5ccccn5)CC4)c4ccccc34)C(=O)NC2=O)c2ccccc21`, the “z-score of subpopulation abundance” value is reported as -0.35.
With `CCN(C)C(=O)Oc1cccc([C@H](C)N(C)C)c1` [Rivastigmine] the “z-score of subpopulation abundance” value was -0.15.
In the case of `CCOC(=O)Nc1ccc(NCc2ccc(F)cc2)cc1N` [Retigabine 2HCl], the “z-score of subpopulation abundance” value is reported as -0.39.
For `COc1cc2c(cc1OC)C1CC(=O)C(CC(C)C)CN1CC2` (stereo not given) [Tetrabenazine (Xenazine)], the “z-score of subpopulation abundance” value was 2.34.
`CN1[C@@H]2C[C@@H](OC(=O)[C@H](CO)c3ccccc3)C[C@H]1[C@@H]1O[C@@H]12` [Scopolamine HBr] was tested, and the “z-score of subpopulation abundance” value was -0.88.
In the case of `C[C@@H]1CC[C@H]2[C@@H](C)C(=O)O[C@@H]3O[C@@]4(C)CC[C@@H]1[C@]32OO4` [Artemisinin], the “z-score of subpopulation abundance” value is reported as -0.59.
With `Nc1nc(N)nc(NC2CC2)n1` [Cyromazine] the “z-score of subpopulation abundance” value was 1.21.
With `NCCc1c[nH]c2ccc(O)cc12` [Serotonin HCl] the “z-score of subpopulation abundance” value was 0.3.
With `CCOC(=O)Nc1ccc(NCc2ccc(F)cc2)cc1N` [Retigabine] the “z-score of subpopulation abundance” value was -0.4.
For `CCCN1C[C@H](CSC)C[C@@H]2c3cccc4[nH]cc(c34)C[C@H]21` [Pergolide Mesylate], the “z-score of subpopulation abundance” value was -0.1.
